Laboratory results reported in the supplement of paper PMC11732987, “Enantioselective OTUD7B fragment discovery through chemoproteomics screening and high-throughput optimisation” (Communications Chemistry, 2025).

What was measured:
Assay in all cases: log2 ratio of Biotin-Ahx-Ub-VS probe labelling (fragment/DMSO); higher = less target engagement (more negative = stronger competition), active = hit call of the paper (q ≤ 0.05, log2 ratio ≤ -1)
Settings in all cases: compound concentration: 200 uM; treatment time: 3 h
OTUD6B = target: T1, OTUD6B (UniProt Q8N6M0)
T1 sequence (whole entry): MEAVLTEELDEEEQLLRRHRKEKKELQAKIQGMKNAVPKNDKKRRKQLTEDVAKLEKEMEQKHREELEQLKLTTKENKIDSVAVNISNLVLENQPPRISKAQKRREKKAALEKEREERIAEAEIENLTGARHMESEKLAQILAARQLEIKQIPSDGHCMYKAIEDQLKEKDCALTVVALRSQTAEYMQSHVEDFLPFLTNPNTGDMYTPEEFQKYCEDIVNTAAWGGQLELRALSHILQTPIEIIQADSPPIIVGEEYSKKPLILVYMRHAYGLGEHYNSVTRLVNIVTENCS
In short: (§1)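 Triplicate samples of HEK293T lysate, 495 µg each, received fragment at 200 µM or vehicle for 3 h, followed by Biotin-Ahx-Ub-VS (0.5 µM final) for 1 h. After NeutrAvidin enrichment of labelled DUBs and LysC/trypsin digestion, peptides were run by diaPASEF LC-MS/MS. The values are average log2 fragment/vehicle ratios from global-median-normalised Spectronaut label-free quantities, tested by unpaired t-test on proteins having ≥2 unique peptides.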

OTUD7B = target: T2, OTUD7B (UniProt Q6GQQ9)
T2 sequence (whole entry): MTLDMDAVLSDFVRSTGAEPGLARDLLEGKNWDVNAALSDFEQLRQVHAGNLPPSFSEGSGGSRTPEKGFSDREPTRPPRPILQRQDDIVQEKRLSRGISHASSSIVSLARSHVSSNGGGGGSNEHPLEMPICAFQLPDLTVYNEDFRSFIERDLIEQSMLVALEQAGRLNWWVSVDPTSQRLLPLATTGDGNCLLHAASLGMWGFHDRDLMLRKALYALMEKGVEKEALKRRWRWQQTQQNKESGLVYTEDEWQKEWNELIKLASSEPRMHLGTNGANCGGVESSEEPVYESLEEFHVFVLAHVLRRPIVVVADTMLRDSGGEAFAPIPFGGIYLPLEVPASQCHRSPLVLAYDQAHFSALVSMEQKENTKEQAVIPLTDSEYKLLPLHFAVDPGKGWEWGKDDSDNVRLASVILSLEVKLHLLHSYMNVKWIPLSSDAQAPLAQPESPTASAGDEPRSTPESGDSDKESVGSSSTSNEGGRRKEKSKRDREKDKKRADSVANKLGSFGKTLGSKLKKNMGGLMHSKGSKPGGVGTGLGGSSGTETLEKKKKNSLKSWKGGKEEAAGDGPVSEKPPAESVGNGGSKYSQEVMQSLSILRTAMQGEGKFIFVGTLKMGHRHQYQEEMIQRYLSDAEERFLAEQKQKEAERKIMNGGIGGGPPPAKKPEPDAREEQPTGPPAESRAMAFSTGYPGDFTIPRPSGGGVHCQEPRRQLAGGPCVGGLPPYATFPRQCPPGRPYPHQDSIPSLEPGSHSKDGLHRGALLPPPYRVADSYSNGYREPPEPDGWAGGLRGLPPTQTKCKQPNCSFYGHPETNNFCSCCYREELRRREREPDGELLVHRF
In short: as §1

PRPF8 = PRPF8 (UniProt Q6P2Q9)
In short: as §1

PSMD7 = target: T3, PSMD7 (UniProt P51665)
T3 sequence (whole entry): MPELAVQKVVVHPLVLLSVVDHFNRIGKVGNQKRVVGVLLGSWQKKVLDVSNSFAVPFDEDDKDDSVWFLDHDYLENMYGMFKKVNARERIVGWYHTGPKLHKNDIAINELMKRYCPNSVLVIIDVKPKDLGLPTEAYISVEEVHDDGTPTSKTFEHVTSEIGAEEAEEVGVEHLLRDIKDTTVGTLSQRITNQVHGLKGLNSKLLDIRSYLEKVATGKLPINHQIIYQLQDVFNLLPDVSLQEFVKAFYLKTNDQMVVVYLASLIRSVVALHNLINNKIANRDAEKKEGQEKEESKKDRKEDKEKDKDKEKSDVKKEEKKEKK
In short: as §1

UCHL1 = UCHL1 (UniProt P09936)
Sequence of UCHL1 (P09936 whole entry, looked up): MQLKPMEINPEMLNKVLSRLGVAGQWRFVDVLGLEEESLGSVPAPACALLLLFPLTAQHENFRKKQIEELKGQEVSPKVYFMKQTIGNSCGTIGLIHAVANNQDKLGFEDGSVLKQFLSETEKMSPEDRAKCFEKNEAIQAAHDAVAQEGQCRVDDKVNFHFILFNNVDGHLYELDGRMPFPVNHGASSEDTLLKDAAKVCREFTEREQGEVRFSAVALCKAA
In short: as §1

UCHL3 = target: T4, UCHL3 (UniProt P15374)
T4 sequence (whole entry): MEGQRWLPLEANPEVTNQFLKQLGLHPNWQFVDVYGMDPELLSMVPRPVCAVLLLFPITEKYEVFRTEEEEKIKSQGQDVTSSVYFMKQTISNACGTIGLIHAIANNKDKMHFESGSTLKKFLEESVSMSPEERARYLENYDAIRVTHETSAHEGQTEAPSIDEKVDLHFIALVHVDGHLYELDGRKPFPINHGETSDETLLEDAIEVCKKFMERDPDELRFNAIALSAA
In short: as §1

UCHL5 = target: T5, UCHL5 (UniProt Q9Y5K5)
T5 sequence (whole entry): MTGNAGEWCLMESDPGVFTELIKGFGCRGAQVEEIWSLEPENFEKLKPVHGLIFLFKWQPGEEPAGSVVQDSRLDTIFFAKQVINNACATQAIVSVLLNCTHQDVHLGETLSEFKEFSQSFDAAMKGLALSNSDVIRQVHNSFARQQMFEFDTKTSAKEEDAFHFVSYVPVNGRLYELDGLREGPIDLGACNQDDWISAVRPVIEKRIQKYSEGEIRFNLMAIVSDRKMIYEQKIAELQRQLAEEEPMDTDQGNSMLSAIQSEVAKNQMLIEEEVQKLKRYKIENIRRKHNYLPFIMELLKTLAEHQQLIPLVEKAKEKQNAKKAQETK
In short: as §1

USP10 = USP10 (UniProt Q14694)
Sequence of USP10 (Q14694 whole entry): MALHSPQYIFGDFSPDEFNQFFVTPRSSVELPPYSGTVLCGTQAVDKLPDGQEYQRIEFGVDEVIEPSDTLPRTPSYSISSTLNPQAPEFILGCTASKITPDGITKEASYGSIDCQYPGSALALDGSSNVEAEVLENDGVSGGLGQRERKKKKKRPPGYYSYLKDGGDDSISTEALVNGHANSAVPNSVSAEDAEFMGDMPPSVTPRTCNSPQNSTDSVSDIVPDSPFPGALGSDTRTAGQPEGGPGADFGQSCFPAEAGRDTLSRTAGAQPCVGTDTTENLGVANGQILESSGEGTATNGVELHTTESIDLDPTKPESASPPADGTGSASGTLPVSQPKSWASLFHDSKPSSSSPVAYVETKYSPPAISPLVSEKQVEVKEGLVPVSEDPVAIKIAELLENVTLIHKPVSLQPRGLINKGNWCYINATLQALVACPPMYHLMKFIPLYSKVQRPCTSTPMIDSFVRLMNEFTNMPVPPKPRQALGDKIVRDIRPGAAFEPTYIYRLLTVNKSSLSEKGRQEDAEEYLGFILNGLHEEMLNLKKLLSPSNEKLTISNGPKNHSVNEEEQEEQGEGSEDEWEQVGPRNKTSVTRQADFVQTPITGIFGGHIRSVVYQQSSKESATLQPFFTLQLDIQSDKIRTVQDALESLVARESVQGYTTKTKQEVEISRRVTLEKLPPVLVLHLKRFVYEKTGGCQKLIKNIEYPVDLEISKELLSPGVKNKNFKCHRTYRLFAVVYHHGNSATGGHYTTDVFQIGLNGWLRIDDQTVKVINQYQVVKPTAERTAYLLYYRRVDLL
In short: as §1

USP15 = target: T6, USP15 (UniProt Q9Y4E8)
T6 sequence (whole entry): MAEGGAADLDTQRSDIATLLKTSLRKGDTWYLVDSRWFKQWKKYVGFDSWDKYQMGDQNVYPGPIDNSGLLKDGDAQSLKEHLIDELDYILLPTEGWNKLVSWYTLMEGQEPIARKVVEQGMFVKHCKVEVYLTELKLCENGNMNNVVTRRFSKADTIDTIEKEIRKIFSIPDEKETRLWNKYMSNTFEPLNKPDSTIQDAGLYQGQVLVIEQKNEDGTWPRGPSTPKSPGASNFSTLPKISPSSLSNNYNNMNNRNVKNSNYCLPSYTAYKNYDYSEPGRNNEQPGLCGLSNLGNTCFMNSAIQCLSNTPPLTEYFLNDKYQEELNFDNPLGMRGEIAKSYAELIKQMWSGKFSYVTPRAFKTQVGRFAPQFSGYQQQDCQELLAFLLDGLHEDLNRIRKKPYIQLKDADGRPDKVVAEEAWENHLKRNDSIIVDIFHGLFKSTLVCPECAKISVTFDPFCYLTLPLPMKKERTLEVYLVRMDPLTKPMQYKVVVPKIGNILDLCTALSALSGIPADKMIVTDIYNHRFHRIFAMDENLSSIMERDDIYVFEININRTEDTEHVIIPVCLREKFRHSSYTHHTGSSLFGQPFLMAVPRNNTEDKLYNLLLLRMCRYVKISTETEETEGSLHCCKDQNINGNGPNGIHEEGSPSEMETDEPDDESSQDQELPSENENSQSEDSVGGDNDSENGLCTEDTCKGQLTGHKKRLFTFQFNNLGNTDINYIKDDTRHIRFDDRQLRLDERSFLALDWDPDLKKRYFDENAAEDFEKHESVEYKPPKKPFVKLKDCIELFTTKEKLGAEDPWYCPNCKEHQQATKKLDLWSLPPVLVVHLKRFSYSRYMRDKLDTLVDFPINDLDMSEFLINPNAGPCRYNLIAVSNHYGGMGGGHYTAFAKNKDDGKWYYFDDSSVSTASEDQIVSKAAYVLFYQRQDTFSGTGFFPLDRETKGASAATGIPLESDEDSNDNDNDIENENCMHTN
In short: as §1

USP16 = USP16 (UniProt Q9Y5T5)
Sequence of USP16 (Q9Y5T5 whole entry, looked up): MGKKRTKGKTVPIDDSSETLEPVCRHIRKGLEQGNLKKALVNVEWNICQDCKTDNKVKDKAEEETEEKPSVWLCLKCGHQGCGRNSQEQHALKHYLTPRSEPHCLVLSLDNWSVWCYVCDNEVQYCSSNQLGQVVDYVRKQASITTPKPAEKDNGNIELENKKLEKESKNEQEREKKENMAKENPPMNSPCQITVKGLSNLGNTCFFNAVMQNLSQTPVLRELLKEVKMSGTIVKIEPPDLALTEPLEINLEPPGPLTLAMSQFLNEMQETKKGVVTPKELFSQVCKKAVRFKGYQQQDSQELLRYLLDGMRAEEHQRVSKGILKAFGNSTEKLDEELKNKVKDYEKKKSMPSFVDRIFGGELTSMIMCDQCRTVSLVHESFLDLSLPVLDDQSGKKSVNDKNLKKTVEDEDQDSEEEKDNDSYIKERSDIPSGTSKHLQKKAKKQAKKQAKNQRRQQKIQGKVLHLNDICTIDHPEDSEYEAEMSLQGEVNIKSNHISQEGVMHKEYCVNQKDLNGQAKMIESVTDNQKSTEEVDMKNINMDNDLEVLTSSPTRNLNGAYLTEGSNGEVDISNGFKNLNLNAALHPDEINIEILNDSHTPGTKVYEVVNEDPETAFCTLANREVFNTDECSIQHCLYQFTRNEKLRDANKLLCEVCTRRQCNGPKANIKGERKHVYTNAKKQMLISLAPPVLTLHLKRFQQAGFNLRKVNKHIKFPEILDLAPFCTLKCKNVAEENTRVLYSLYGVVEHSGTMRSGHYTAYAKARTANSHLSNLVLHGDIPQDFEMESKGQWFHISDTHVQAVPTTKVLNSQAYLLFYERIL
In short: as §1

Measured: log2 ratio of Biotin-Ahx-Ub-VS probe labelling

Cc1cc(CC(C)NC(=O)CCl)n[nH]1 (stereo not given)
inactive: OTUD6B -0.0562 | OTUD7B -0.54 | PRPF8 -0.109 | PSMD7 -0.276 | UCHL1 -0.533 | UCHL3 -0.222 | UCHL5 -0.292 | USP10 -0.0255 | USP15 -0.325 | USP16 0.186
